Screening data deposited in PubChem BioAssay by National Center for Advancing Translational Sciences (NCATS).
NS1 function inh = influenza NS1 inhibition. Potency, µM (titrated, usually from 46.1 µM), inactives show at the top dose activity, positive = more growth. hit rate 0.4% among 270,000; calls by dose curve; further: potency means the concentration at half of the fitted maximal effect; actives are rising curves; nearly all actives have a fitted effect of over 50% in size
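Recovery from NS1-induced slow growth read by OD600 in budding yeast switched to galactose assay medium (pH 6.0, -URA) at 1:100 dilution. Compound 23 nl per well; the matching strain lacking NS1 serves as control.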
CHX counter = affects cycloheximide protein synthesis inhibition readout, counter-screen; max response, %; AID 2314; cell reporter, cycloheximide protein synthesis inhibition counterscreen; hit rate 12% among 300,000; in the data active means max response mostly above about 13%, no sharp cut-off; inactive means mostly below about 14%; further: read at 38.3 µM for the half of the compounds with a filed dose; 0% is about no effect
AmpC detergent = AmpC beta-lactamase inhibition with detergent present; hit rate 0.041% among 370,000; AID 485294; Potency, µM (highest dose often 114 µM), for inactives: at the top dose activity change, negative = inhibition, actives largely listed as inhibitors; AmpC hydrolysis of nitrocefin, absorbance 480 nm, 0.01% Triton; P00811;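 further: potency means the concentration at half of the fitted maximal effect; 0% = no-compound wells and -100% = no-enzyme wells; nearly all actives have a fitted effect of over 25% in size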
Target sequence (P00811 whole entry, looked up): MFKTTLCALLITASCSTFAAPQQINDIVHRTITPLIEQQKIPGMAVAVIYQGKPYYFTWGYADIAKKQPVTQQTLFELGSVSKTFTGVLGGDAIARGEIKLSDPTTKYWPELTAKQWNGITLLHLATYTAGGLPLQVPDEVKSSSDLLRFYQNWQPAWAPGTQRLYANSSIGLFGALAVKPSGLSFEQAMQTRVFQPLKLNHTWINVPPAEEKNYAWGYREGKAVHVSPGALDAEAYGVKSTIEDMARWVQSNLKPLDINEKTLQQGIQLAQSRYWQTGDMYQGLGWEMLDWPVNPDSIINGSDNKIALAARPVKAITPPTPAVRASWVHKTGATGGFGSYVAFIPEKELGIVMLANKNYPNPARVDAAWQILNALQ
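AmpC (5.3 nM in the dispensed reagent) in 20 mM phosphate pH 7.0 with 0.01% (detergent screen) or 0.0001% Triton X-100 was preincubated with compounds for 15 min at room temperature. Nitrocefin was then added from an 800 uM solution, and hydrolysis was followed at 480 nm.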
Shiga toxin inh = Shiga toxin inhibition; AID 2315; inhibition, % at 38.7 µM; Vero cells, Shiga toxin protein synthesis inhibition reporter; hit rate 9.2% among 290,000; in the data active means inhibition mostly above about 28%, no sharp cut-off; inactive means mostly below about 43%; further: 0% is about no effect
AmpC no deterg = blocks E. coli AmpC beta-lactamase in detergent-free assay | AID 485341 | Potency, µM (series often up to 57.1 µM), inactives show at the top dose activity change, negative = inhibition, hits mostly inhibitors | AmpC nitrocefin hydrolysis, absorbance 480 nm, 0.0001% Triton | hit rate 0.52% among 330,000;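 further: potency means the concentration at half of the fitted maximal effect; plate controls were no compound for no effect and no enzyme for full effect; nearly all actives have a fitted effect of over 20% in size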
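20 mM phosphate pH 7.0 + 0.01% (detergent screen) or 0.0001% Triton X-100; 5.3 nM AmpC reagent; cpd preinc 15 min RT; nitrocefin (800 uM stock) to start; A480 q20 s × 4 min; Activity was normalised to no-enzyme and no-compound control wells.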
The depositor's hits bear a star; ? = inconclusive; · = not tested or not shown. The full list was thinned out, with hits kept by preference. Unless noted, the call rests on the fitted dose curve; in most records, active means well fitted curve in the direction sought with a large enough effect; inconclusive means small, poorly fitted or top-dose-only effect, or another doubt; inactive means no such curve, though single readings can be large; an effect the other way counts as inactive or inconclusive.

SMILES | NS1 function inh | CHX counter | AmpC detergent | Shiga toxin inh | AmpC no deterg
Cc1cc(O)c(-c2ccnc3cc(-c4ccccc4)nn23)cc1Cl | · | · | -5% | · | ·
Cc1cccn2cc(CNS(=O)(=O)c3ccc4ccccc4c3)nc12 | 1% | -6 | 3% | -5 | -24%
NC(=O)Cc1ccc(Nc2nnc(-c3ccccc3)c3ccccc23)cc1 | -4% | 10* | -5% | 12 | 6%
CCN(Cc1ccccc1)c1ccc(N=Nc2nn(C)c(C)c2[N+](=O)[O-])cc1 | ? | 17* | ? | 24 | 29%
COc1ccc(Cc2nc3ccc(C(=O)NCCn4cccn4)cc3o2)cc1 | -16% | 2 | -8% | 5 | 20%
Cc1cn([C@H]2C[C@H](O)[C@@H](COC(N)=O)O2)c(=O)[nH]c1=O | -1% | · | · | · | ·
COc1ccc(NC(C)=O)cc1S(=O)(=O)Nc1ccccc1C(=O)NCCc1ccccc1 | -1% | 44* | -5% | 89* | -11%
CC(=O)C(/C=N/c1cc(-c2ccc(C)cc2)nn1-c1ccccc1)=C(\C)O | -6% | 56* | -5% | 93* | -20%
Cc1cccc(N(CC(=O)NCCc2ccccc2)S(=O)(=O)c2ccccc2)c1C | · | · | 11% | · | ·
CCc1nn2c(=O)cc(COC(=O)c3cccs3)nc2s1 | · | · | 19% | · | ·
CC(=O)N1c2ccc(S(=O)(=O)NCC3CCC(C(=O)NCCC(C)C)CC3)cc2CC1C (stereo unspecified) | · | · | 2% | · | ·
O=c1[nH]c(=S)n(C2CC2)c(O)c1C=NCc1ccc(F)cc1 | 12% | 1 | 4% | -12 | 1%
COc1ccc(-c2noc(N3CCCC(C(=O)Nc4ccc(C(C)=O)cc4)C3)n2)cc1 (stereo unspecified) | -1% | 28* | 0% | 31 | -11%
CC(C)(C)C(=O)OC/C(N)=N/OC(=O)c1ccc(Cl)c(Cl)c1 | -73% | 20* | -13% | 29 | -6%
Cc1cccc(NC(=O)CSc2nc3ccc(NC(=O)CCc4ccccc4)cc3s2)c1 | · | · | 4% | · | ·
Cc1ccc(N(C(=O)Nc2ccccc2)C2=NCCC2)cc1 | 1% | 17* | 2% | 19 | 22%
O=C(O)c1cc(-c2ccc3ccccc3c2)nc2ccc(F)cc12 | -41% | 22* | -4% | 30* | -26%
Cc1ccc2c(c1)N(C(=O)CCC(=O)NCc1cccnc1)CC(C)O2 (stereo unspecified) | -12% | -4 | ? | 2 | 102%
Cc1onc(NC(=O)NC(=O)c2ccccc2F)c1Br | -7% | 21* | 0% | 37 | -9%
Cc1nn(C)c(=O)c(N)c1-c1cc(-c2ccc(Cl)c(Cl)c2)n[nH]1 | 3% | 1 | -17% | 6 | 2%
Cc1ccc(S(=O)(=O)N2CCC(=O)N2)cc1 | 4% | -6 | -8% | -13 | -19%
COc1ccc(C(=O)NNC(=O)C(Cc2ccc(O)cc2)NC(=O)c2ccccc2NC(=O)c2ccc(OC)cc2)cc1 (stereo unspecified) | 7% | 1 | 0% | 47 | -1%
O=C(CC(SCCO)c1ccc([N+](=O)[O-])cc1)c1ccco1 (stereo unspecified) | -17% | 13 | -8% | -2 | -27%
COc1ncccc1C(=O)NC1CCCc2c1cnn2-c1cc(C)cc(C)c1 (stereo unspecified) | -7% | -1 | -14% | 19 | 89%
CC(=O)c1ccc(NC(=O)c2cc3nc4c(c(C(F)(F)F)n3n2)CCCC4)cc1 | 2% | 38* | -3% | 60* | -27%
SMILES | NS1 function inh | CHX counter | AmpC detergent | Shiga toxin inh | AmpC no deterg
O=C1NC(=O)N(Cc2ccccc2Cl)C(=O)/C1=C/c1cccs1 | · | -2 | -3% | 3 | 20µM*
CCCOc1ccc2c(c1)C(=NN=C(N)N)c1cc(OCCC)ccc1-2 | 6% | -4 | 11% | -6 | -36%
C=CCSc1nnc(-c2ccc([N+](=O)[O-])cc2)o1 | 5% | 19* | 0% | 80 | -21%
COc1ccc2sc(/C=C/c3ccccc3O)[n+](C)c2c1 | · | 3 | -18% | -10 | -43%
FC(F)(F)c1cccc(N2CCC(N=CN3CCCCCC3)=N2)c1 | · | 39* | 0% | 49* | 47%
CCN1CCN(c2nc(Nc3ccccc3F)nc(N)c2[N+](=O)[O-])CC1 | 4% | -5 | -3% | 5 | -14%
OCC#CCSc1nnc(-c2ccc(Br)cc2)o1 | -12% | 33* | ? | 22 | -5%
O=C(O)Cc1ccc(N=Nc2c(O)c(C(=O)O)cc3ccccc23)cc1 | 16% | 56* | -15% | 133* | -39%
Cc1ccc(-c2nc3ccccn3c2C=O)cc1 | -2% | 32* | -1% | 66* | 12%
Cc1cccc(-n2c(C)nc3c(cnn3-c3ccc(F)cc3)c2=O)c1 | -55% | 39* | -11% | 31 | -15%
Cc1cc(C)n(CCC(=O)Nc2ccc3c(c2)OCCO3)n1 | 4% | 15* | ? | 45* | -4%
COc1ccc(NC(=O)c2ccc(-c3csc(C)n3)cc2)cc1 | -5% | 36* | -2% | 78* | -4%
